Key:
Experiment in all cases: DAPPL (digital affinity profiling via proximity ligation, sequencing); 10 mM Tris-HCl pH 7.5, 50 mM NaCl, 1 mM DTT, 4% glycerol, room temperature, 30 min; GST-TFs on glutathione beads, 16-mer random dsDNA library, 0.1% formaldehyde crosslink after washing; high values mean tight binding
FLI1 = biological target: T1, FLI1 (Homo sapiens, UniProt Q01543 1-452); conditions: protein: recombinant; tags: N-terminal GST; dsDNA, one strand shown
T1 sequence: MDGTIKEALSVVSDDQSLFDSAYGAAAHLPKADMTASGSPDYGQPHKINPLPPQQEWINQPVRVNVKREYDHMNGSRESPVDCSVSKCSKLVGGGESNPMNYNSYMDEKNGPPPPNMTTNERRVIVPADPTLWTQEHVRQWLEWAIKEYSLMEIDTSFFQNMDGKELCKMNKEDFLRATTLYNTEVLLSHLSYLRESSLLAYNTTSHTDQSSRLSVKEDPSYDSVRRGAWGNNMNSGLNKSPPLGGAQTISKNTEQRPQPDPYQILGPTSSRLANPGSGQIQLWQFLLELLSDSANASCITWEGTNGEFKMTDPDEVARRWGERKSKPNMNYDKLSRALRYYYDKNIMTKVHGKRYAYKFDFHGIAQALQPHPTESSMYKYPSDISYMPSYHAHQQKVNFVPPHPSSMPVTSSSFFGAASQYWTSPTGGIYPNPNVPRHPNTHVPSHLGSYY
How it was run: (§1)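 Beads coated with glutathione captured GST-fused human transcription factors that had been expressed in yeast, and the factors were then given DNA barcodes and pooled with a tag-only sample. The pools were incubated with 200 nmole of a random double-stranded 16-mer DNA library in Tris/NaCl/DTT/glycerol buffer for 30 min at room temperature, washed, crosslinked with 0.1% formaldehyde and proximity-ligated with BsaI/T4 ligase at 37 °C for 1 h. PCR amplification and Illumina NextSeq500 sequencing came last. Binding signal is each hexamer's read frequency for a factor divided by its frequency for the tag-only sample.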

ELK1 = biological target: T2, ELK1 (Homo sapiens, UniProt P19419 1-428); conditions: protein: recombinant; tags: N-terminal GST; dsDNA, one strand shown
T2 sequence: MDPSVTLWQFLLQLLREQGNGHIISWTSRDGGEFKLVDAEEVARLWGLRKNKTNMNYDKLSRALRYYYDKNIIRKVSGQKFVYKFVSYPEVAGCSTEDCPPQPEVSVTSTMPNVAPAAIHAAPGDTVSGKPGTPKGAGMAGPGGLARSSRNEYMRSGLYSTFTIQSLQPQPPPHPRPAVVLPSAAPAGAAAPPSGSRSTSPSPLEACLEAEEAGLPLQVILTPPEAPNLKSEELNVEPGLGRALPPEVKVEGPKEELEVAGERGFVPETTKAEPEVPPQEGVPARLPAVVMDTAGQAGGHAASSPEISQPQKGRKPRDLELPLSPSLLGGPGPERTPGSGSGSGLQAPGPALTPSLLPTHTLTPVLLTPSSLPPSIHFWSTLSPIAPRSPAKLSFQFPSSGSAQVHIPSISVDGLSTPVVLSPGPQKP
How it was run: as §1

GABPA = biological target: T3, GABPA (Homo sapiens, UniProt Q06546 1-454); conditions: protein: recombinant; tags: N-terminal GST; dsDNA, one strand shown
T3 sequence: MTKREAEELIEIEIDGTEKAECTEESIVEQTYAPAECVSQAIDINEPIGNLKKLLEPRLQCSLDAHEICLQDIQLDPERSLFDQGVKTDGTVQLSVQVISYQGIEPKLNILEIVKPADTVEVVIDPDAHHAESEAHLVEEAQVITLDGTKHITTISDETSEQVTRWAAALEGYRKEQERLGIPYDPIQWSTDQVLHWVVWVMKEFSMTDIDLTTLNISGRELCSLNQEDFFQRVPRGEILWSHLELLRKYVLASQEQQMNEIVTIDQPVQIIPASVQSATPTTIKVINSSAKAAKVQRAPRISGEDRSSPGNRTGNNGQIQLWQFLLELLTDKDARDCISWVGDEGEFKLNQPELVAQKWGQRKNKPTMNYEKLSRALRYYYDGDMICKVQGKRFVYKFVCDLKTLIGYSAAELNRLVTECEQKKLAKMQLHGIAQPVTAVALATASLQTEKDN
How it was run: as §1

ERG = biological target: T4, ERG (Homo sapiens, UniProt P11308 1-479); conditions: protein: recombinant; tags: N-terminal GST; dsDNA, one strand shown
T4 sequence: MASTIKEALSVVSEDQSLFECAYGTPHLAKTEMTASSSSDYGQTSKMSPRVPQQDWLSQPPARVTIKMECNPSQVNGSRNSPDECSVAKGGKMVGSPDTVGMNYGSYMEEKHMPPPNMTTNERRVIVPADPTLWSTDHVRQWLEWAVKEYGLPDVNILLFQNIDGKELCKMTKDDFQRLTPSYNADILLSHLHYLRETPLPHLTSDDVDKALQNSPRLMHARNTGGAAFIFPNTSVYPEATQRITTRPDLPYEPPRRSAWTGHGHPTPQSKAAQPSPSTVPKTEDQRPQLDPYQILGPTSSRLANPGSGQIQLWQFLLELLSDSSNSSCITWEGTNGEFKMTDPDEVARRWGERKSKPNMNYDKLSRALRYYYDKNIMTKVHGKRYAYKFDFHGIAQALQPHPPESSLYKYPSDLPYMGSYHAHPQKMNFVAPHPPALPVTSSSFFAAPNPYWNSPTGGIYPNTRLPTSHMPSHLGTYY
How it was run: as §1

ELF1 = ELF1 (Homo sapiens, UniProt P32519 1-619); conditions: protein: recombinant; tags: N-terminal GST; dsDNA, one strand shown
How it was run: as §1

EHF = biological target: T5, EHF (Homo sapiens, UniProt Q9NZC4 1-300); conditions: protein: recombinant; tags: N-terminal GST; dsDNA, one strand shown
T5 sequence: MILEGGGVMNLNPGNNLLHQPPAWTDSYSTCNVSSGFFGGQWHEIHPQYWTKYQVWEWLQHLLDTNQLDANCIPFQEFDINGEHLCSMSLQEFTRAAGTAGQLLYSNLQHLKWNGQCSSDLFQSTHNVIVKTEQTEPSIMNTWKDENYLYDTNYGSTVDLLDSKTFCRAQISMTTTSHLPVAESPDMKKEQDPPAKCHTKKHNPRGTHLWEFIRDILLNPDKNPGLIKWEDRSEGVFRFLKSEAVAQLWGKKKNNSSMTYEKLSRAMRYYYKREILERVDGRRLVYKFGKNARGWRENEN
How it was run: as §1

SPI1 = SPI1 (Homo sapiens, UniProt P17947 1-270); conditions: protein: recombinant; tags: N-terminal GST; dsDNA, one strand shown
How it was run: as §1

SPIB = SPIB (Homo sapiens, UniProt Q01892 1-262); conditions: protein: recombinant; tags: N-terminal GST; dsDNA, one strand shown
How it was run: as §1

ELK3 = biological target: T6, ELK3 (Homo sapiens, UniProt P41970 1-407); conditions: protein: recombinant; tags: N-terminal GST; dsDNA, one strand shown
T6 sequence: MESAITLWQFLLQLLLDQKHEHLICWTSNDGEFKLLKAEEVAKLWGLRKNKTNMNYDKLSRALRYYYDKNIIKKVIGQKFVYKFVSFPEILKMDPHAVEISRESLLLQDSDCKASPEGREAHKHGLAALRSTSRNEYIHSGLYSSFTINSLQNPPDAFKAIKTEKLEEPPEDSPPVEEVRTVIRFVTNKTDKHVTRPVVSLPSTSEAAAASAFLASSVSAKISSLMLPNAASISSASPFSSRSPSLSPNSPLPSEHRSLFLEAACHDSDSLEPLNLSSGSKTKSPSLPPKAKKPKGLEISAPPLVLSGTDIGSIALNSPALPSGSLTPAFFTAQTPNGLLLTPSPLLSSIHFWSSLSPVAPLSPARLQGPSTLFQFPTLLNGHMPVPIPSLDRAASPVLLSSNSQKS
How it was run: as §1

FEV = biological target: T7, FEV (Homo sapiens, UniProt Q99581 1-238); conditions: protein: recombinant; tags: N-terminal GST; dsDNA, one strand shown
T7 sequence: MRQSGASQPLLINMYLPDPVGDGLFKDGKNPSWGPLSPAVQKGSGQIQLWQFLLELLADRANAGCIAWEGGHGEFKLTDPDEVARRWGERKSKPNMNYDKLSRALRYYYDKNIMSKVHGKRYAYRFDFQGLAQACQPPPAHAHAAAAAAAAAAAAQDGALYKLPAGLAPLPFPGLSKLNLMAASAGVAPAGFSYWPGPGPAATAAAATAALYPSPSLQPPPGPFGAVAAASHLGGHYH
How it was run: as §1

ETV5 = ETV5 (Homo sapiens, UniProt P41161 1-510); conditions: protein: recombinant; tags: N-terminal GST; dsDNA, one strand shown
How it was run: as §1

HSF1 = HSF1 (Homo sapiens, UniProt Q00613 1-529); conditions: protein: recombinant; tags: N-terminal GST; chain copies: 3; dsDNA, one strand shown
How it was run: as §1

SPIC = biological target: T8, SPIC (Homo sapiens, UniProt Q8N5J4 1-248); conditions: protein: recombinant; tags: N-terminal GST; dsDNA, one strand shown
T8 sequence: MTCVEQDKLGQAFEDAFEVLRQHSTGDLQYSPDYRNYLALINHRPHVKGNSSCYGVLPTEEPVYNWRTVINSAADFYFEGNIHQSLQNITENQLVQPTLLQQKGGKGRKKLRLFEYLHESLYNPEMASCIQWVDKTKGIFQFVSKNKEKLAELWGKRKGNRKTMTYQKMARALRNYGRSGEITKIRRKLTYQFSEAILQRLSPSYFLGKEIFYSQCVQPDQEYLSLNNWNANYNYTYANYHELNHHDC
How it was run: as §1

ELF4 = ELF4 (Homo sapiens, UniProt Q99607 1-663); conditions: protein: recombinant; tags: N-terminal GST; dsDNA, one strand shown
How it was run: as §1

ELK4 = biological target: T9, ELK4 (Homo sapiens, UniProt P28324-2 1-405); conditions: protein: recombinant; tags: N-terminal GST; dsDNA, one strand shown
T9 sequence: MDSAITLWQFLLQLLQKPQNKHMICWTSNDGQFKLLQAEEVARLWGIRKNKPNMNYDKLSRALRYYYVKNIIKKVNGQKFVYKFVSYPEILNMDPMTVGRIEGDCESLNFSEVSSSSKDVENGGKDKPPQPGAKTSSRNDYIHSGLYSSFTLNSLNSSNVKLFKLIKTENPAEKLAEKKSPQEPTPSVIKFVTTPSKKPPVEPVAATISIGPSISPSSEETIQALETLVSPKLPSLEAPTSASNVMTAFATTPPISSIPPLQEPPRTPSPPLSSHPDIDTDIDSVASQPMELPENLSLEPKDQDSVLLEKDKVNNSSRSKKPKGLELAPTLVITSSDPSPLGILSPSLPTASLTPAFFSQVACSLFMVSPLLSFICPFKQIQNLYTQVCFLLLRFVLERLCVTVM
How it was run: as §1

ETV2 = biological target: T10, ETV2 (Homo sapiens, UniProt O00321 1-342); conditions: protein: recombinant; tags: N-terminal GST; dsDNA, one strand shown
T10 sequence: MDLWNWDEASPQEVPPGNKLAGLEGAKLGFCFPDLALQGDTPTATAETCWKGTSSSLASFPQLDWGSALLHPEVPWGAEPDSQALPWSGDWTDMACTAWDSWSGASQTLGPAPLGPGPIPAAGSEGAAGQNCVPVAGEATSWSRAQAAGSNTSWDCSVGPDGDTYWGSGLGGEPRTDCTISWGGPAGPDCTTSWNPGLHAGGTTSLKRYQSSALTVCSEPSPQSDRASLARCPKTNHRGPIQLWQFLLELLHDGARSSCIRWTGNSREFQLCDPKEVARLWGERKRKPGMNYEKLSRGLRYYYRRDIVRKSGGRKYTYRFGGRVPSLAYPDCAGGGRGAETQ
How it was run: as §1

ELF3 = biological target: T11, ELF3 (Homo sapiens, UniProt P78545 1-371); conditions: protein: recombinant; tags: N-terminal GST; dsDNA, one strand shown
T11 sequence: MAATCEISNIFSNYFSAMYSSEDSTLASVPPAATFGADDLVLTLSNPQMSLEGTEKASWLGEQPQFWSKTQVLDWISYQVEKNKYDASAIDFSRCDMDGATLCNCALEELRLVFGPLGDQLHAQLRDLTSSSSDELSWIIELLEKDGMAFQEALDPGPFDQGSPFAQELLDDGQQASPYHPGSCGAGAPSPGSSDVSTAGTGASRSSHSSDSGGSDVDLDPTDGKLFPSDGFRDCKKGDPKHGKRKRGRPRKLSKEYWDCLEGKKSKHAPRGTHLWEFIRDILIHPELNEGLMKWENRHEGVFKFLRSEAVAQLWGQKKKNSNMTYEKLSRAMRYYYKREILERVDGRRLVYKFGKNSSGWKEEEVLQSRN
How it was run: as §1

CRX = CRX (Homo sapiens, UniProt O43186 1-299); conditions: protein: recombinant; tags: N-terminal GST; dsDNA, one strand shown
How it was run: as §1

ETV1 = ETV1 (Homo sapiens, UniProt P50549 1-477); conditions: protein: recombinant; tags: N-terminal GST; dsDNA, one strand shown
How it was run: as §1

SPIB, sequence (Q01892 whole entry): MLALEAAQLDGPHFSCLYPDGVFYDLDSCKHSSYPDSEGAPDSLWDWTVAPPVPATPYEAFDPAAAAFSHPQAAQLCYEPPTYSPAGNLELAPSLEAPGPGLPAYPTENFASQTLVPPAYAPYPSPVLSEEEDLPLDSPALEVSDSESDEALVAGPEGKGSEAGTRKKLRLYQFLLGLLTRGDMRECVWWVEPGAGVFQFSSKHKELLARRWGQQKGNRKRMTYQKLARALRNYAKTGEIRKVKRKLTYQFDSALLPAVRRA
ELF1, sequence (P32519 whole entry): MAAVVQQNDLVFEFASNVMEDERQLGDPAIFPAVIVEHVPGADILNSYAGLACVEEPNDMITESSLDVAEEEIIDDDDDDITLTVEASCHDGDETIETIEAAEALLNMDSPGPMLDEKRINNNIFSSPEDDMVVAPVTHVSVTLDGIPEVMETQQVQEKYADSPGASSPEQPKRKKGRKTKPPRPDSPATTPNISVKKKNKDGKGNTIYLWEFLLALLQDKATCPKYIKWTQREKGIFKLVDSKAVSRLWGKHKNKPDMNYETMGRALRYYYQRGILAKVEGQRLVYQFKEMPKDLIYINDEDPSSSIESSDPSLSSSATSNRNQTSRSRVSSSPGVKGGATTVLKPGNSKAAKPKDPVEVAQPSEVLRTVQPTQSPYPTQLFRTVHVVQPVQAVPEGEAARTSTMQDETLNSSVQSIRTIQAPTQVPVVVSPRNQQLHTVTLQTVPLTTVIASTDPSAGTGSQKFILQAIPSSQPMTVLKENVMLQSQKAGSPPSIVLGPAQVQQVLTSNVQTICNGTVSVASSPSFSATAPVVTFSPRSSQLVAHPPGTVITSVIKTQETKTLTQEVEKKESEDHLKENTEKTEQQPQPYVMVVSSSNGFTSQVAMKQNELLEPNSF
ELF4, sequence (Q99607 whole entry): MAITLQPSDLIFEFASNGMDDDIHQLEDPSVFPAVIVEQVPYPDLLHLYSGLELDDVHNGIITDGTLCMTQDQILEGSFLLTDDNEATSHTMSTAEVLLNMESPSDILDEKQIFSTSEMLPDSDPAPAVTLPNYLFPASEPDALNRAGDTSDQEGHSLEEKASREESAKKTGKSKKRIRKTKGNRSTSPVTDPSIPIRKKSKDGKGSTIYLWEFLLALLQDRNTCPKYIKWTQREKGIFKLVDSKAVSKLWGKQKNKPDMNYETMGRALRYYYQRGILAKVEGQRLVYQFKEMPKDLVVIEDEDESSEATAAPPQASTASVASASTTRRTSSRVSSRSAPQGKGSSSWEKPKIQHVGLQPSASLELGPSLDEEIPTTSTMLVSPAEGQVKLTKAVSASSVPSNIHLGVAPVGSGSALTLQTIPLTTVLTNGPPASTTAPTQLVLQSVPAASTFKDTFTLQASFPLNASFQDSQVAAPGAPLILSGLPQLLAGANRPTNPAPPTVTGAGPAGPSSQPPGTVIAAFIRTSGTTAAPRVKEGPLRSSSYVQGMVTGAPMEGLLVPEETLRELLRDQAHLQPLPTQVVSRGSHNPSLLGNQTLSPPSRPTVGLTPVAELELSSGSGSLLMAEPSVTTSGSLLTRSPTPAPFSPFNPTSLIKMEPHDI
ETV5, sequence (P41161 whole entry): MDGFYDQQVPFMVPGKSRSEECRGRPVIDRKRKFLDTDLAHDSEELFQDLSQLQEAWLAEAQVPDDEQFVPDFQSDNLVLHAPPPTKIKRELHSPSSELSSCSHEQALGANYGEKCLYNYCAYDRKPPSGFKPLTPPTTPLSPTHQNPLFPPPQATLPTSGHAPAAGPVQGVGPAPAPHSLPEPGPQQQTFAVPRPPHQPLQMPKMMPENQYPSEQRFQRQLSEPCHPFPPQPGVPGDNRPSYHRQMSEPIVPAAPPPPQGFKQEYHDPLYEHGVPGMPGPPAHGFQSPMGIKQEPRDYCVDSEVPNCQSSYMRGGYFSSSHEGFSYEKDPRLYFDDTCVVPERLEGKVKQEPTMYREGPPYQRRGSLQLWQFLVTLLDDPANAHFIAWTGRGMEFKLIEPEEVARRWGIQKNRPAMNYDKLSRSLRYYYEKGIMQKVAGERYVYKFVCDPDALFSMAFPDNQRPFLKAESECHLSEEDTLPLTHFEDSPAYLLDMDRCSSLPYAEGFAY
ETV1, sequence (P50549 whole entry): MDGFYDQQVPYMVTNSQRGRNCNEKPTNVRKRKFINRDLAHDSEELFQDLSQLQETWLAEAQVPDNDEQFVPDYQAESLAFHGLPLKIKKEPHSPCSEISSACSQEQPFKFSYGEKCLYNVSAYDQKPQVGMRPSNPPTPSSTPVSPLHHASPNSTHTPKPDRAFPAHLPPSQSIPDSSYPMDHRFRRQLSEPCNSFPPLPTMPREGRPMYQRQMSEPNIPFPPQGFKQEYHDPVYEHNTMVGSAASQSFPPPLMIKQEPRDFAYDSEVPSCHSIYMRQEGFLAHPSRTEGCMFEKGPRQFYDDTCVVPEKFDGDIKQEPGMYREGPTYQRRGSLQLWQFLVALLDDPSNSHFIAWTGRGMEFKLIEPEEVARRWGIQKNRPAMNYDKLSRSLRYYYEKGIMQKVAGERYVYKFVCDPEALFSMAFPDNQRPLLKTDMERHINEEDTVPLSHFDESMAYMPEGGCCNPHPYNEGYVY
HSF1, sequence (Q00613 whole entry): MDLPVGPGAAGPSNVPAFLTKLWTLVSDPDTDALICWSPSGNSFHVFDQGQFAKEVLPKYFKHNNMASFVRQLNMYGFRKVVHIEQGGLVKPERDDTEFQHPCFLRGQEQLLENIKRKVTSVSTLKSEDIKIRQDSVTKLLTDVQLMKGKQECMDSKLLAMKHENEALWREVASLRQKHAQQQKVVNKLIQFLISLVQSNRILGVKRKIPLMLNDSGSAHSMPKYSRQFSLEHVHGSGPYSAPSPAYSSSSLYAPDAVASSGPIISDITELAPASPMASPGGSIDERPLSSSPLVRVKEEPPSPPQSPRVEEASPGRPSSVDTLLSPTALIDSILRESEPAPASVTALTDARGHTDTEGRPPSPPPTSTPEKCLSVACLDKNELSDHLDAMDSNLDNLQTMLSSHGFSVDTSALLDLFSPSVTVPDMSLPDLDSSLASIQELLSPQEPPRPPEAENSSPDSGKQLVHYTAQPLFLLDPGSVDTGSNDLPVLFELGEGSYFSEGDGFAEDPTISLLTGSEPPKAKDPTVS
CRX, sequence (O43186 whole entry): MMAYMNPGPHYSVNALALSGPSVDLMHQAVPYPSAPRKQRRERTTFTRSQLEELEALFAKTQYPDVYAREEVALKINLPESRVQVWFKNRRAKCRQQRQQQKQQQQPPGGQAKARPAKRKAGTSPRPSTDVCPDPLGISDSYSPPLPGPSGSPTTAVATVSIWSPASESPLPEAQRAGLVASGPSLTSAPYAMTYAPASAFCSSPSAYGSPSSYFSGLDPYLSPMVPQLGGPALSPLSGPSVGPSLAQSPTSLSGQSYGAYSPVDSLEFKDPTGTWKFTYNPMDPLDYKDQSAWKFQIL

What does the source list for TCACTT?
binding signal (FLI1): 1.56 fold enrichment (6-mer frequency, TF over GST control); binding signal (ELK1): 1.78 fold enrichment (6-mer frequency, TF over GST control); binding signal (GABPA): 1.52 fold enrichment (6-mer frequency, TF over GST control); binding signal (ERG): 1.8 fold enrichment (6-mer frequency, TF over GST control); binding signal (ELF1): 1.66 fold enrichment (6-mer frequency, TF over GST control); binding signal (EHF): 1.67 fold enrichment (6-mer frequency, TF over GST control); binding signal (SPI1): 2.11 fold enrichment (6-mer frequency, TF over GST control); binding signal (SPIB): 1.82 fold enrichment (6-mer frequency, TF over GST control); binding signal (ELK3): 1.69 fold enrichment (6-mer frequency, TF over GST control); binding signal (FEV): 1.99 fold enrichment (6-mer frequency, TF over GST control); binding signal (ETV5): 1.75 fold enrichment (6-mer frequency, TF over GST control); binding signal (HSF1): 1.14 fold enrichment (6-mer frequency, TF over GST control); binding signal (SPIC): 1.62 fold enrichment (6-mer frequency, TF over GST control); binding signal (ELF4): 1.74 fold enrichment (6-mer frequency, TF over GST control); binding signal (ELK4): 1.74 fold enrichment (6-mer frequency, TF over GST control); binding signal (ETV2): 1.72 fold enrichment (6-mer frequency, TF over GST control); binding signal (ELF3): 1.62 fold enrichment (6-mer frequency, TF over GST control); binding signal (CRX): 1.23 fold enrichment (6-mer frequency, TF over GST control); binding signal (ETV1): 1.67 fold enrichment (6-mer frequency, TF over GST control)
